Laboratory results: PubChem BioAssay AID1159580 (chemical genetic matrix, 2015)
The campaign covered roughly 5,500 compounds. About 2,000 (36%) were called active. Inconclusive results (about 18%) are left out. Rule as the data show it: active = normalized growth mostly below about 0.91 (no sharp cut-off); inconclusive = no clear call, values can overlap the other calls; inactive = mostly above about 0.92. This is one part of the list.

Test: chemical genetic growth profiling, strain panel (AID 1159580);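 also: tested at 20 µM; growth read once vehicle control cultures reached saturation at 30 °C; 1 = growth at the plate median or of vehicle wells; lower values mean less growth of the strain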
Details: growth OD
[1] = S. cerevisiae deletion strains, locus YDL101C, strain DUN1, stronger effect = lower value
[2] = S. cerevisiae deletion strains, locus YHR030C, strain SLT2, stronger effect = lower value
[3] = S. cerevisiae deletion strains, locus YJL095W, strain BCK1, stronger effect = lower value
[4] = S. cerevisiae deletion strains, locus YOR061W, strain CKA2, stronger effect = lower value

Measured: normalized growth

COc1cc2cccc(OC)c(=O)c2c(OC)c1OC
inactive: S. cerevisiae deletion strains, locus YAL013W, strain DEP1, stronger effect = lower value 1.01 | S. cerevisiae deletion strains, locus YBR021W, strain FUR4, stronger effect = lower value 0.994 | S. cerevisiae deletion strains, locus YBR229C, strain ROT2, stronger effect = lower value 1.01 | S. cerevisiae deletion strains, locus YCL029C, strain bik1, stronger effect = lower value 1.02 | S. cerevisiae deletion strains, locus YDL035C, strain GPR1, stronger effect = lower value 1.02 | S. cerevisiae deletion strains, locus YDL074C, strain BRE1, stronger effect = lower value 1 | [1] 1.01 | S. cerevisiae deletion strains, locus YDL134C, strain PPH21, stronger effect = lower value 1.01 | S. cerevisiae deletion strains, locus YDL185W, strain tfp1, stronger effect = lower value 1.01 | S. cerevisiae deletion strains, locus YDL192W, strain arf1, stronger effect = lower value 1.03 | S. cerevisiae deletion strains, locus YDR101C, strain arx1, stronger effect = lower value 0.991 | S. cerevisiae deletion strains, locus YDR150W, strain NUM1, stronger effect = lower value 1.02 | S. cerevisiae deletion strains, locus YDR162C, strain NBP2, stronger effect = lower value 1.02 | S. cerevisiae deletion strains, locus YDR318W, strain mcm21, stronger effect = lower value 1.03 | S. cerevisiae deletion strains, locus YDR388W, stronger effect = lower value 1.01 | S. cerevisiae deletion strains, locus YDR502C, strain sam2, stronger effect = lower value 0.989 | S. cerevisiae deletion strains, locus YEL061C, strain CIN8, stronger effect = lower value 1.01 | S. cerevisiae deletion strains, locus YER110C, stronger effect = lower value 1.02 | S. cerevisiae deletion strains, locus YER155C, strain BEM2, stronger effect = lower value 1 | S. cerevisiae deletion strains, locus YER167W, strain BCK2, stronger effect = lower value 1.03 | S. cerevisiae deletion strains, locus YGL078C, strain dbp3, stronger effect = lower value 1 | S. cerevisiae deletion strains, locus YGL086W, strain mad1, stronger effect = lower value 1.03 | S. cerevisiae deletion strains, locus YGL248W, strain PDE1, stronger effect = lower value 1.01 | S. cerevisiae deletion strains, locus YGR078C, strain PAC10, stronger effect = lower value 0.998 | S. cerevisiae deletion strains, locus YGR135W, strain pre9, stronger effect = lower value 0.982 | S. cerevisiae deletion strains, locus YGR229C, strain SMI1, stronger effect = lower value 0.994 | S. cerevisiae deletion strains, locus YGR252W, strain gcn5, stronger effect = lower value 0.988 | [2] 1.01 | S. cerevisiae deletion strains, locus YHR079C, strain IRE1 (second series), stronger effect = lower value 1 | S. cerevisiae deletion strains, locus YHR094C, strain hxt1, stronger effect = lower value 1.01 | S. cerevisiae deletion strains, locus YHR129C, strain ARP1, stronger effect = lower value 1 | S. cerevisiae deletion strains, locus YHR200W, strain rpn10, stronger effect = lower value 1.01 | S. cerevisiae deletion strains, locus YIL066C, strain RNR3, stronger effect = lower value 1.02 | S. cerevisiae deletion strains, locus YIL073C, strain SPO22, stronger effect = lower value 1.06 | S. cerevisiae deletion strains, locus YIL125W, strain kgd1, stronger effect = lower value 1.02 | S. cerevisiae deletion strains, locus YIR030C, strain dcg1, stronger effect = lower value 1.01 | [3] 1 | S. cerevisiae deletion strains, locus YJL134W, strain LCB3, stronger effect = lower value 1.01 | S. cerevisiae deletion strains, locus YJL168C, strain set2, stronger effect = lower value 1.01 | S. cerevisiae deletion strains, locus YJL187C, strain SWE1 (second series), stronger effect = lower value 0.996 | S. cerevisiae deletion strains, locus YJR043C, strain POL32, stronger effect = lower value 0.999 | S. cerevisiae deletion strains, locus YJR075W, strain HOC1, stronger effect = lower value 1 | S. cerevisiae deletion strains, locus YKL009W, strain mrt4, stronger effect = lower value 1.03 | S. cerevisiae deletion strains, locus YKL068W, stronger effect = lower value 1.01 | S. cerevisiae deletion strains, locus YKL085W, strain MDH1 (second series), stronger effect = lower value 1.02 | S. cerevisiae deletion strains, locus YKL085W, strain MDH1, stronger effect = lower value 1.02 | S. cerevisiae deletion strains, locus YKL190W, strain CNB1, stronger effect = lower value 1.01 | S. cerevisiae deletion strains, locus YKR001C, strain vps1, stronger effect = lower value 1.01 | S. cerevisiae deletion strains, locus YLR039C, strain RIC1, stronger effect = lower value 1.09 | S. cerevisiae deletion strains, locus YLR058C, strain SHM2, stronger effect = lower value 1.01 | S. cerevisiae deletion strains, locus YLR102C, strain apc9, stronger effect = lower value 1.01 | S. cerevisiae deletion strains, locus YLR262C, strain YPT6, stronger effect = lower value 1.09 | S. cerevisiae deletion strains, locus YLR268W, strain sec22, stronger effect = lower value 0.99 | S. cerevisiae deletion strains, locus YLR330W, strain CHS5, stronger effect = lower value 1.01 | S. cerevisiae deletion strains, locus YLR342W, strain FKS1 (second series), stronger effect = lower value 1.05 | S. cerevisiae deletion strains, locus YLR371W, strain rom2, stronger effect = lower value 1.01 | S. cerevisiae deletion strains, locus YLR418C, strain cdc73, stronger effect = lower value 0.945 | S. cerevisiae deletion strains, locus YML016C, strain PPZ1, stronger effect = lower value 1.01 | S. cerevisiae deletion strains, locus YML032C, strain rad52, stronger effect = lower value 1.03 | S. cerevisiae deletion strains, locus YML124C, strain tub3, stronger effect = lower value 1.01 | S. cerevisiae deletion strains, locus YMR078C, strain ctf18, stronger effect = lower value 1.02 | S. cerevisiae deletion strains, locus YMR223W, strain ubp8, stronger effect = lower value 1.01 | S. cerevisiae deletion strains, locus YMR263W, strain SAP30, stronger effect = lower value 0.996 | S. cerevisiae deletion strains, locus YMR307W, strain GAS1, stronger effect = lower value 0.966 | S. cerevisiae deletion strains, locus YNL067W, strain RPL9B, stronger effect = lower value 0.992 | S. cerevisiae deletion strains, locus YNL128W, strain TEP1, stronger effect = lower value 1 | S. cerevisiae deletion strains, locus YNL153C, strain GIM3, stronger effect = lower value 0.977 | S. cerevisiae deletion strains, locus YNL233W, strain BNI4, stronger effect = lower value 0.977 | S. cerevisiae deletion strains, locus YNL250W, strain rad50, stronger effect = lower value 1.01 | S. cerevisiae deletion strains, locus YNL271C, strain bni1, stronger effect = lower value 1.01 | S. cerevisiae deletion strains, locus YNL298W, strain CLA4, stronger effect = lower value 1.02 | S. cerevisiae deletion strains, locus YNL307C, strain MCK1, stronger effect = lower value 1.03 | S. cerevisiae deletion strains, locus YNL322C, strain KRE1, stronger effect = lower value 1.02 | S. cerevisiae deletion strains, locus YNR052C, strain pop2, stronger effect = lower value 1.01 | S. cerevisiae deletion strains, locus YOL006C, strain TOP1, stronger effect = lower value 1.01 | S. cerevisiae deletion strains, locus YOL012C, strain htz1 0.97 | S. cerevisiae deletion strains, locus YOL147C, strain pex11, stronger effect = lower value 1.01 | [4] 1.02 | S. cerevisiae deletion strains, locus YOR069W, strain VPS5, stronger effect = lower value 1.01 | S. cerevisiae deletion strains, locus YOR136W, strain idh2, stronger effect = lower value 1.02 | S. cerevisiae deletion strains, locus YOR144C, strain elg1, stronger effect = lower value 1.01 | S. cerevisiae deletion strains, locus YOR184W, strain ser1, stronger effect = lower value 1.04 | S. cerevisiae deletion strains, locus YOR316C, strain cot1, stronger effect = lower value 1.01 | S. cerevisiae deletion strains, locus YPL055C, strain LGE1, stronger effect = lower value 0.984 | S. cerevisiae deletion strains, locus YPL241C, strain CIN2, stronger effect = lower value 1.01 | S. cerevisiae deletion strains, locus YPR119W, strain clb2, stronger effect = lower value 1.01 | S. cerevisiae deletion strains, locus YPR141C, strain kar3, stronger effect = lower value 1.03 | S. cerevisiae deletion strains, locus YPR163C, strain tif3, stronger effect = lower value 1.01 | S. cerevisiae deletion strains, locus YPR167C, strain met16, stronger effect = lower value 1.01 | S. cerevisiae deletion strains, strain wtn01, stronger effect = lower value 0.992 | S. cerevisiae strains, strain wild type, stronger effect = lower value 1.01

COc1cc(C2CC(=S)Nc3ccccc3S2)cc(OC)c1OC (configuration not stated)
inactive: S. cerevisiae deletion strains, locus YAR019C, strain CDC15, stronger effect = lower value 0.99 | S. cerevisiae deletion strains, locus YBL105C, strain PKC1, stronger effect = lower value 0.986 | S. cerevisiae deletion strains, locus YBR135W, strain CKS1, stronger effect = lower value 0.993 | S. cerevisiae deletion strains, locus YBR136W, strain MEC1, stronger effect = lower value 0.992 | S. cerevisiae deletion strains, locus YBR160W, strain CDC28, stronger effect = lower value 1 | S. cerevisiae deletion strains, locus YDL017W, strain CDC7, stronger effect = lower value 0.998 | S. cerevisiae deletion strains, locus YDL028C, strain MPS1, stronger effect = lower value 0.981 | [1] 0.987 | S. cerevisiae deletion strains, locus YDL108W, strain KIN28, stronger effect = lower value 0.978 | S. cerevisiae deletion strains, locus YDL132W, strain cdc53, stronger effect = lower value 0.999 | S. cerevisiae deletion strains, locus YDL214C, strain PRR2, stronger effect = lower value 0.923 | S. cerevisiae deletion strains, locus YDR052C, strain DBF4, stronger effect = lower value 0.995 | S. cerevisiae deletion strains, locus YDR054C, strain cdc34, stronger effect = lower value 0.986 | S. cerevisiae deletion strains, locus YDR226W, strain ADK1, stronger effect = lower value 0.99 | S. cerevisiae deletion strains, locus YDR477W, strain SNF1, stronger effect = lower value 0.969 | S. cerevisiae deletion strains, locus YER123W, strain YCK3, stronger effect = lower value 0.881 | S. cerevisiae deletion strains, locus YER133W, strain GLC7, stronger effect = lower value 0.941 | S. cerevisiae deletion strains, locus YFL009W, strain cdc4, stronger effect = lower value 0.988 | S. cerevisiae deletion strains, locus YFL029C, strain CAK1, stronger effect = lower value 0.988 | S. cerevisiae deletion strains, locus YFR003C, strain YPI1, stronger effect = lower value 0.99 | S. cerevisiae deletion strains, locus YFR019W, strain FAB1, stronger effect = lower value 0.945 | S. cerevisiae deletion strains, locus YFR028C, strain CDC14, stronger effect = lower value 0.993 | S. cerevisiae deletion strains, locus YGR040W, strain KSS1, stronger effect = lower value 0.94 | S. cerevisiae deletion strains, locus YGR052W, strain FMP48, stronger effect = lower value 1.02 | S. cerevisiae deletion strains, locus YGR092W, strain DBF2, stronger effect = lower value 0.94 | [2] 1.07 | S. cerevisiae deletion strains, locus YHR079C, strain IRE1, stronger effect = lower value 1.04 | S. cerevisiae deletion strains, locus YHR082C, strain KSP1, stronger effect = lower value 1.06 | S. cerevisiae deletion strains, locus YHR205W, strain SCH9, stronger effect = lower value 0.974 | S. cerevisiae deletion strains, locus YIL147C, strain SLN1, stronger effect = lower value 0.98 | [3] 1.08 | S. cerevisiae deletion strains, locus YJL128C, strain PBS2, stronger effect = lower value 0.942 | S. cerevisiae deletion strains, locus YJL157C, strain FAR1, stronger effect = lower value 0.928 | S. cerevisiae deletion strains, locus YJR016C, strain ILV3, stronger effect = lower value 1 | S. cerevisiae deletion strains, locus YJR066W, strain TOR1 (second series), stronger effect = lower value 0.937 | S. cerevisiae deletion strains, locus YJR066W, strain TOR1, stronger effect = lower value 1.08 | S. cerevisiae deletion strains, locus YKL048C, strain ELM1, stronger effect = lower value 0.975 | S. cerevisiae deletion strains, locus YKL067W, strain YNK1, stronger effect = lower value 0.946 | S. cerevisiae deletion strains, locus YKL101W, strain HSL1, stronger effect = lower value 0.951 | S. cerevisiae deletion strains, locus YKL193C, strain SDS22, stronger effect = lower value 0.994 | S. cerevisiae deletion strains, locus YKL203C, strain TOR2, stronger effect = lower value 1.03 | S. cerevisiae deletion strains, locus YLR113W, strain HOG1, stronger effect = lower value 1 | S. cerevisiae deletion strains, locus YLR133W, strain CKI1, stronger effect = lower value 0.978 | S. cerevisiae deletion strains, locus YLR403W, strain SFP1, stronger effect = lower value 0.967 | S. cerevisiae deletion strains, locus YML070W, strain DAK1, stronger effect = lower value 0.914 | S. cerevisiae deletion strains, locus YMR001C, strain CDC5, stronger effect = lower value 0.993 | S. cerevisiae deletion strains, locus YMR205C, strain PFK2 (second series), stronger effect = lower value 0.95 | S. cerevisiae deletion strains, locus YMR277W, strain FCP1, stronger effect = lower value 0.999 | S. cerevisiae deletion strains, locus YNL006W, strain LST8, stronger effect = lower value 0.994 | S. cerevisiae deletion strains, locus YNL020C, strain ARK1, stronger effect = lower value 0.961 | S. cerevisiae deletion strains, locus YNL161W, strain CBK1, stronger effect = lower value 0.995 | S. cerevisiae deletion strains, locus YNL183C, strain NPR1, stronger effect = lower value 1.06 | S. cerevisiae deletion strains, locus YNL207W, strain RIO2, stronger effect = lower value 0.987 | S. cerevisiae deletion strains, locus YNL222W, strain SSU72, stronger effect = lower value 0.974 | S. cerevisiae deletion strains, locus YNL307C, strain MCK1 (second series), stronger effect = lower value 0.963 | S. cerevisiae deletion strains, locus YOL078W, strain AVO1, stronger effect = lower value 0.985 | S. cerevisiae deletion strains, locus YOL136C, strain PFK27, stronger effect = lower value 0.939 | [4] 0.944 | S. cerevisiae deletion strains, locus YOR119C, strain RIO1, stronger effect = lower value 1.01 | S. cerevisiae deletion strains, locus YOR231W, strain MKK1, stronger effect = lower value 1.03 | S. cerevisiae deletion strains, locus YOR329C, strain SCD5, stronger effect = lower value 0.999 | S. cerevisiae deletion strains, locus YPL031C, strain PHO85, stronger effect = lower value 0.953 | S. cerevisiae deletion strains, locus YPL153C, strain RAD53, stronger effect = lower value 0.945 | S. cerevisiae deletion strains, locus YPL204W, strain HRR25, stronger effect = lower value 0.962 | S. cerevisiae deletion strains, locus YPL209C, strain IPL1, stronger effect = lower value 0.983 | S. cerevisiae deletion strains, locus YPL256C, strain CLN2, stronger effect = lower value 1.05 | S. cerevisiae deletion strains, locus YPR025C, strain CCL1, stronger effect = lower value 0.994 | S. cerevisiae deletion strains, locus YPR106W, strain ISR1, stronger effect = lower value 0.992 | S. cerevisiae deletion strains, locus YPR111W, strain DBF20, stronger effect = lower value 0.981 | S. cerevisiae deletion strains, strain NNK1, stronger effect = lower value 0.988 | S. cerevisiae deletion strains, strain TSCII, stronger effect = lower value 0.999
